# Reference: PubChem BioAssay AID1347076 (National Center for Advancing Translational Sciences (NCATS), 2019)
# Among all 400,000 compounds or so, about 13,000 (3.2%) were called active. About 18% were inconclusive and are not listed. The call rests on the fitted dose curve; in most records, active means well fitted cell-killing curve with a large enough effect; inconclusive means small, poorly fitted or top-dose-only effect, or effect the other way; inactive means flat fitted curve, though single readings scatter. Shown is part of a subset that was picked to be rich in actives. Entries that show only a call come without a potency.
# Test: qHTS assay for MDR1-selective chemotherapeutics: Primary screen using the drug-selected MDR subline cells KB-V1; further: nearly all actives have a fitted effect of over 60% in size
# Conditions: KB-V1 MDR cells viability, CellTiter-Glo, 72 h; series mostly up to 46.1 µM
# In short: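 Following 72 h at 37 degrees C with compound, KB-V1 cell viability was read by CellTiter-Glo luminescence, medium being phenol-red-free DMEM plus 10% FBS; concentration-response parameters came from normalized, curve-fitted qHTS data.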
# Potency means the concentration at half of the fitted maximal effect.
row,Structure (SMILES),Potency
1,CCC(=O)N1CCCC1(C)C(=O)Nc1ccc2c(c1)CCN2C(C)=O (configuration not stated),inactive
2,CCOc1ccccc1NC(=O)Cn1c(=O)n(Cc2ccccc2)c(=O)c2c(C)c(C(=O)N(C)C)sc21,inactive
3,COc1ccc(N2CCN(C(=O)c3ccc4c(Cl)c5c(nc4c3)CCCC5)CC2)cc1,inactive
4,CN(CC(=O)Nc1ccccc1F)S(=O)(=O)c1ccc2c(c1)c(=O)n(C)c(=O)n2C,inactive
5,COc1ccccc1N1CCN(C(=O)c2cn(-c3ccccc3)nc2-c2cccnc2)CC1,inactive
6,CCN1CCN(c2c(Cl)cccc2NC(=O)c2ccc(Br)o2)CC1,inactive
7,COc1ccc(Cl)cc1NC(=O)COC(=O)C(CC(C)C)N1C(=O)C2CC=CCC2C1=O (configuration not stated),10.3 µM (active)
8,CC(=O)Nc1cnc(-c2ccc(O)cc2C)cn1,inactive
9,COc1ccc(N(CC(=O)NCCc2ccc(Cl)cc2)S(=O)(=O)c2c(C)nn(C)c2C)cc1,inactive
10,Cc1ccccc1-c1nc(SCC(=O)N(C)c2ccccc2)c2c(=O)n(C)c(=O)n(C)c2n1,inactive
11,Cc1c(NC(=O)c2cc(=O)c3ccccc3o2)c(=O)n(-c2ccccc2)n1C,inactive
12,COCCNc1ncnc2c1ncn2[C@H]1CN(CCN2CCOCC2)C[C@@H](CO)O1,inactive
13,CCNC(=O)CCc1nc(-c2ccc(C)cc2)no1,inactive
14,Cc1nc(CNS(=O)(=O)c2ccc(Oc3ccccc3)cc2)cs1,8.2 µM (active)
15,CC1(C)OC(=O)C2=C(C[C@@H](C3CC3)O[C@H]2CCc2cccc(Cl)c2)O1,inactive
16,OC(c1ccccc1)c1nc(-c2cnc3ccccc3c2)cs1 (configuration not stated),16.4 µM (active)
17,CN(C)CCNC(=O)c1cccc(-c2cnc3c(NC=O)cc(-c4cccc(C(F)(F)F)c4)cn23)c1,14.6 µM (active)
18,N#Cc1nc(NCc2ccc(Cl)c(Cl)c2)c2ncn(CCCO)c2n1,inactive
19,O=C1NC(c2ccncc2)Nc2sc3c(c21)CCCC3 (configuration not stated),20.6 µM (active)
20,CCOC(=O)N1CCN(S(=O)(=O)c2cc(Br)cc3c2N(C(=O)C2CC2)CC3)CC1,inactive
21,CCOC(=O)N1C(=O)C[C@](Sc2ccc(C)cc2)(C(=O)OC)[C@H]1c1ccccc1,inactive
22,CCOC(=O)c1ccc(NC(=O)c2c(NCc3cccc(OC)c3)sc3c2CCC3)cc1,inactive
23,CCCNC(=O)C1(C)CCCN(Cc2c(C)nn(-c3ccccc3)c2C)C1 (configuration not stated),inactive
24,COc1ccc(NC(=O)CCCN2C(=O)CCn3nc(-c4cn(C)c5ccccc45)cc32)cc1OC,inactive
25,COc1ccc2c(c1)C(c1cccs1)=NNC(c1cccnc1)=N2,inactive

row,Structure (SMILES),Potency
1,Cc1nc(C(F)(F)F)ccc1C(=O)N1CCC1(C)C(=O)NS(=O)(=O)c1ccccc1 (configuration not stated),inactive
2,O=C(NNC(=O)c1ccc(-c2ccccc2)cc1)Nc1ccccc1,inactive
3,O=C(OCc1nc2ccccc2[nH]1)C1CCCCC1,inactive
4,Fc1ccc2c(c1)C(c1cccnc1)=NNC(c1cccs1)=N2,11.6 µM (active)
5,Cc1ccccc1OCCOc1ccc([N+](=O)[O-])cc1/C=N/n1cnnc1,8.2 µM (active)
6,CCCN(CCC)S(=O)(=O)c1cc2c(cc1Br)CCN2C(=O)CC,inactive
7,O=C1c2cccc3cccc(c23)N1CN1CCN(c2ccccn2)CC1,5.8 µM (active)
8,C[C@H]1CN([C@@H](C)CO)C(=O)CCCn2nncc2CO[C@@H]1CN(C)Cc1ccc(Oc2ccccc2)cc1,inactive
9,Cc1ccc(C(=O)Nc2ncccc2C)cc1S(=O)(=O)N1CCOCC1,inactive
10,O=C(NC1CCCC1)C1c2ccccc2OCC(=O)N1Cc1ccccc1 (configuration not stated),inactive
11,COc1ccc(C(=O)Nc2nc(-c3ccc(OC)cc3)c(-c3ccc([N+](=O)[O-])cc3)s2)cc1,inactive
12,CC1Cc2ccccc2N1C(=O)Cn1cnc2ccccc2c1=O (configuration not stated),inactive
13,CN(Cc1ccccc1)C(=O)CCS(=O)(=O)c1cc(Br)cc2c1N(C(=O)C1CC1)CC2,inactive
14,Cn1c(=O)c2c(nc(CN3CCOCC3)n2Cc2ccccc2)n(C)c1=O,inactive
15,Cc1[nH]c2ccccc2c1C(=O)C(=O)NCc1nnnn1-c1cccc(F)c1,inactive
16,O=C(NC(=O)c1ccccc1)Nc1ccccc1O,inactive
17,O=C(CN1CCN(c2nc(-c3ccccc3)cs2)CC1)NCc1ccc2c(c1)OCO2,inactive
18,Cc1ccc(C=O)c([B-](F)(F)F)c1,inactive
19,COC(=O)c1ccccc1NS(=O)(=O)c1ccc2c(c1)CCCN2C(C)=O,inactive
20,Cc1ccc(-c2noc(CCC(=O)Nc3ccccc3N3CCN(C)CC3)n2)cc1,20.6 µM (active)
21,COc1ccc(S(=O)(=O)N2CCN(C(=S)NCC3CCCO3)CC2)cc1OC (configuration not stated),inactive
22,Cc1cccc(C)c1NC(=O)COC(=O)c1c(C)nn(-c2ccccc2)c1C,inactive
23,O=C(CNS(=O)(=O)c1cccs1)N1CCN(c2ccccc2Cl)CC1,inactive
24,COCCN(CCOC)S(=O)(=O)c1ccc(C(=O)Nc2nc3c(s2)CCc2ccccc2-3)cc1,8.2 µM (active)
25,CCn1c(SCC(=O)Nc2ccccc2F)nc2c(c1=O)SC(C)C2 (configuration not stated),inactive

row,Structure (SMILES),Potency
1,CC1CCN(C(=O)CSc2nnc(-c3ccco3)n2N)CC1,inactive
2,COc1ccc(C/C(C)=N/NC(=O)c2cc(C)oc2C)cc1,inactive
3,COc1ccc2c(c1)CCc1c(C(=O)Nc3c(C)n(C)n(-c4ccccc4)c3=O)noc1-2,18.4 µM (active)
4,CCOC(=O)C1(CCOc2ccccc2)CCN(Cc2cc(OC)c(O)cc2Cl)CC1,inactive
5,Cc1cc(C(=O)N/N=C\C(Br)=C\c2ccccc2)c(C)o1,inactive
6,O=C(CN1CCN(S(=O)(=O)c2ccc3ccccc3c2)CC1)NC(=O)NC1CCCCC1,18.4 µM (active)
7,O=C(/C=C\c1ccc2c(c1)OCO2)NC1(C(=O)Nc2ccc3c(c2)OCCO3)CCCCC1,inactive
8,COc1ccc(S(=O)(=O)N(C)C)cc1NC(=O)COC(=O)c1n[nH]c2ccccc12,inactive
9,O=C(CSc1ccc(Cl)cc1)NC1CC1,inactive
10,CC1(C)Cc2cccc(OCC(N)=O)c2O1,inactive
11,CCNC(=O)C1(C)CCN(Cc2ccc(C(=O)OCC)o2)C1 (configuration not stated),inactive
12,NC(=O)CSc1nnc(-c2cccc(S(=O)(=O)N3CCOCC3)c2)o1,inactive
13,COCCCNC(NC(=O)c1ccc(C)cc1)C(Cl)(Cl)Cl (configuration not stated),20.6 µM (active)
14,COc1ccc(OC)c(C(=O)NC2CCCc3c2cnn3-c2cc(C)cc(C)c2)c1 (configuration not stated),inactive
15,O=c1c2c(nc3n1CCCCC3)sc1c(O)cccc12,inactive
16,CC(Nc1ccc(-c2nc(-c3ccco3)no2)cc1[N+](=O)[O-])c1ccccc1 (configuration not stated),inactive
17,O=C(Nc1cc(S(=O)(=O)N2CCCCC2)ccc1Cl)C1COc2ccccc2O1 (configuration not stated),14.6 µM (active)
18,Cc1cc(C(=O)NNC(=O)c2ccccc2O)c(C)o1,inactive
19,O=c1c2ccccc2nc(N/N=C/c2ccccc2)n1O,inactive
20,Cc1ccc(-c2noc(CSc3nnc(-c4ccccc4)n3C)n2)cc1,inactive
21,O=C(c1ccc2c(c1)OCCO2)C1CCN(S(=O)(=O)c2cccc(F)c2)CC1,20.6 µM (active)
22,CC1C(=O)N(Cc2cn(CC3CCCCC3)nn2)CCS(=O)(=O)N1Cc1ccc(-c2cccc(N(C)C)c2)cc1 (configuration not stated),inactive
23,CCOc1ccc(CNC(=O)c2ccc3c(c2)nnn3C2CCCC2)cc1,inactive
24,CCCCN(C(C)=O)c1ccc2c(c1)C1CC2CCN1Cc1ccccc1 (configuration not stated),inactive
25,N#Cc1ccc(-c2nc3c(Cl)cc(C(F)(F)F)cn3c2Cc2ccccc2C(F)(F)F)cc1,inactive

row,Structure (SMILES),Potency
1,COC(=O)[C@]12CCCCC=C1N(Cc1ccccc1)C(=O)[C@H](CC(=O)NCc1ccc(C)o1)C2,inactive
2,Cc1ccc(S(=O)(=O)NCCC(=O)NCc2ccc(Cl)cc2)cc1C,inactive
3,COc1ccc(CCNC(=O)CSc2nc3[nH]ncc3c(=O)n2-c2cccc(C(F)(F)F)c2)cc1OC,inactive
4,Cc1sc2ccccc2c1CNC[C@H]1O[C@@H](n2ccc(=O)[nH]c2=O)[C@H](O)[C@@H]1O,inactive
5,COc1ccc(C(C)(O)c2nc(-c3ccc(C)c(C)c3)cs2)cc1 (configuration not stated),inactive
6,COc1ccc(OC)c(NC(=O)C2(C)CCN2C(=O)Cc2ccccc2)c1 (configuration not stated),inactive
7,Cc1ccc(Cn2c(=O)n(Cc3nc(-c4ccccc4)no3)c(=O)c3cc4c(cc32)OCO4)cc1,inactive
8,NCCCNC(=S)NCCCN(Cc1ccc(Cl)cc1)c1ccc(Br)cn1,inactive
9,CC(=O)OC[C@@H]1CN(Cc2ccccc2)C[C@H](n2cnc3c(NCc4ccco4)ncnc32)O1,inactive
10,N#Cc1ccc(OCC(=O)Nc2nc(-c3ccccn3)cs2)cc1,inactive
11,CCn1ncc(C2=NOC(C(=O)Nc3ccccc3C(=O)OC)C2)c1C (configuration not stated),18.4 µM (active)
12,COc1ccccc1CNC(=O)C1CCN(c2nc3ccccc3o2)CC1,inactive
13,CC1(C(=O)NCc2ccccc2)CSCC(=O)N1CCCn1ccnc1 (configuration not stated),inactive
14,CCCSc1nc(NCc2ccco2)c2c3c(sc2n1)COC(C)(CC)C3 (configuration not stated),16.4 µM (active)
15,CCCCn1c(SCC(=O)NCC2CCCO2)nc2ccc(N3CCOCC3)cc2c1=O (configuration not stated),3.66 µM (active)
16,COCCNC(=O)c1cc2c(Br)ccc(Br)c2nc1N,inactive
17,Cc1ccc2nc(-c3ccccc3)c(CC3CCCCC3)n2c1,inactive
18,OC(c1ccc(Cl)c(F)c1)c1ncc(-c2ccccc2Cl)[nH]1 (configuration not stated),inactive
19,Cc1ccc(CNC(=O)CN2CCN(Cc3ccc(Cl)cc3)C2=O)cc1,inactive
20,COc1ccc(C(=O)CC(=O)C(=O)Nc2cc([N+](=O)[O-])ccc2OC)cc1,inactive
21,O=C(NCc1ccc2c(c1)OCO2)c1c(O)nc2sccn2c1=O,8.2 µM (active)
22,Cc1cc(=O)oc2cc(OCC3CC(c4ccccc4Cl)=NO3)ccc12 (configuration not stated),1.16 µM (active)
